Data: PubChem BioAssay (NCATS)
Results filed as inconclusive are left out. Calls of active or inactive are those of the source. The call rests on the fitted dose curve; in most records, active means well fitted activation curve with a large enough effect in the main read-out, with a control signal flat (not every such curve was filed as active); inconclusive means small, poorly fitted or top-dose-only effect, or effect the other way, or a change in a side signal; inactive means flat fitted curve, though single readings scatter.

Each molecule was assayed against 3',5'-cyclic-AMP phosphodiesterase 4B (Homo sapiens) (UniProt Q07343) (assay: qHTS Assay for Inhibitors of PDE-IV (AID 607)). Conditions: HEK293 ACTOne CNG channel cells, membrane potential fluorescence; series mostly up to 22.9 µM.
How it was run: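 The readout is membrane depolarisation from a cAMP-sensing CNG channel, detected with a potential dye at ex 535/em 590. Cells were HEK293-derived (endogenous PDE-IV) at 1000 cells/well, titrated up to 22.9 uM final.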

Sequence of 3',5'-cyclic-AMP phosphodiesterase 4B (Homo sapiens) (Q07343 whole entry, looked up): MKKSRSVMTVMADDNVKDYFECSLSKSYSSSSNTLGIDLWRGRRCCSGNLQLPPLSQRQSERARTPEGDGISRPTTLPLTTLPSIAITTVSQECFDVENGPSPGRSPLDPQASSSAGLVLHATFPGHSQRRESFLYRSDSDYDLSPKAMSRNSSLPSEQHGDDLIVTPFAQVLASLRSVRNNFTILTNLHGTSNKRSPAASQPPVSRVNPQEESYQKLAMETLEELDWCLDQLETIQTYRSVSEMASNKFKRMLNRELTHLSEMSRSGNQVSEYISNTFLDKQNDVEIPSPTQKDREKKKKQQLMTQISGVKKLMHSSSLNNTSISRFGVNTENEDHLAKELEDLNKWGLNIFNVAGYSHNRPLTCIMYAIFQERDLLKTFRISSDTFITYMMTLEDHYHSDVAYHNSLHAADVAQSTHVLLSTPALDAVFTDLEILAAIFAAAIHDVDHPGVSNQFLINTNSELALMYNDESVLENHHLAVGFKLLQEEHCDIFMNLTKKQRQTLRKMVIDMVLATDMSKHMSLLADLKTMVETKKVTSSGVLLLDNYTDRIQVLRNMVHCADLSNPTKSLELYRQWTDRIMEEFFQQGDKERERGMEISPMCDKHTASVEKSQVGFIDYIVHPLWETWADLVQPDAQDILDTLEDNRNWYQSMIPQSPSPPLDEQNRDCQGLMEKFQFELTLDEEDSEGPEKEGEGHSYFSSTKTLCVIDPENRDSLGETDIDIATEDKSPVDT

Row | Compound | outcome
1 | Nc1nc(OCc2ccccc2)c2[nH]cnc2n1 | inactive
2 | Cc1c(OCC(F)(F)F)ccnc1CS(=O)c1nc2ccccc2[nH]1 (centres undefined) | inactive
3 | N=C(N=C(N)N)N1CCOCC1 | inactive
4 | Cc1ccc(C)c(OCCCC(C)(C)C(=O)O)c1 | inactive
5 | COc1ccccc1N1CCN(CCN(C(=O)C2CCCCC2)c2ccccn2)CC1 | inactive
6 | CC1(C)NC(=O)N(c2ccc([N+](=O)[O-])c(C(F)(F)F)c2)C1=O | inactive
7 | c1ccc2[nH]c(-c3cscn3)nc2c1 | inactive
8 | CCOc1cc(CC(=O)N[C@@H](CC(C)C)c2ccccc2N2CCCCC2)ccc1C(=O)O | inactive
9 | O=c1ccc2ccc(O)c(O)c2o1 | inactive
10 | CCCc1cc(=O)[nH]c(=S)[nH]1 | inactive
11 | Nc1ccc(S(N)(=O)=O)cc1 | inactive
12 | Cc1cccc(C#Cc2ccccc2)n1 | inactive
13 | CN1C(C(=O)Nc2ccccn2)=C(O)c2sccc2S1(=O)=O | inactive
14 | O=C(O)c1cccnc1Nc1cccc(C(F)(F)F)c1 | inactive
15 | NS(=O)(=O)c1cc(C(=O)O)c(NCc2ccco2)cc1Cl | inactive
16 | NC(=NCc1ccccc1)NC(=O)c1nc(Cl)c(N)nc1N | inactive
17 | O=c1c(O)c(-c2cc(O)c(O)c(O)c2)oc2cc(O)cc(O)c12 | inactive
18 | NNc1nncc2ccccc12 | inactive
19 | CCC1=C(C)CN(C(=O)NCCc2ccc(S(=O)(=O)NC(=O)NC3CCC(C)CC3)cc2)C1=O (centres undefined) | inactive
20 | O=c1cc(N2CCOCC2)oc2c(-c3ccccc3)cccc12 | inactive
21 | Nc1cc(C(Cl)=C(Cl)Cl)c(S(N)(=O)=O)cc1S(N)(=O)=O | inactive
22 | CC1(C)C(=O)N(CCN2CCC(C(=O)c3ccc(F)cc3)CC2)c2ccccc21 | inactive
23 | O=c1c(O)c(-c2ccc(O)cc2O)oc2cc(O)cc(O)c12 | inactive
24 | CCCCN(CCCC)CCC(O)c1cc2c(Cl)cc(Cl)cc2c2cc(C(F)(F)F)ccc12 (centres undefined) | inactive
